Test results as given in PubChem BioAssay.
Calls of active or inactive are those of the source.

Columns and labels:
[1] = test system: PRMT1 (protein arginine N-methyltransferase 1); assay: small molecules binding arginine methyltransferase PRMT1 – biochemical, small-molecule microarray, 635 nm fluorescence, primary screen (AID 1088); details: higher = more signal;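 further: binding of Prmt1 protein to compounds spotted on small-molecule microarray slides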
[2] = growth effects on S. cerevisiae YJM789 – YJM789 clinical isolate, OD600, 24 h, basal, primary screen (AID 1089); details: higher = more signal, called active from +8 up or from −8 down;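 further: growth of clinical yeast isolate S. cerevisiae YJM 789 seeded 1000 cells per well; test concentration not given here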
[3] = S. pombe growth modifiers, basal conditions – strain 972, OD600, 24 h, no modulator, primary screen (AID 1090);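 further: basal condition with compound alone and no growth modifier present; test concentration not given here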; details: S. pombe 972 growth, higher = more signal, called active from +8 up or from −8 down
[4] = budding yeast growth modifiers under rapamycin – strain BY4716, OD600, 96 h, primary screen (AID 1091); further: test concentration not given here; details: S. cerevisiae BY4716 + rapamycin, higher = more signal, called active from +8 up or from −8 down
[5] = target: Torsin-1A-interacting protein 2 (Homo sapiens) (UniProt Q8NFQ8); assay: small molecules binding lysate-expressed LULL1 – cell lysate, human LULL1 lysate, 635/667 nm fluorescence, primary screen (AID 1092); details: small-molecule microarray, hLULL1 lysate binding, 635 nm fluorescence; higher = more signal;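 further: probe is lysate of COS7 cells overexpressing human LULL1; score merges per-feature 667 nm fluorescence with signal-to-noise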
Torsin-1A-interacting protein 2 (Homo sapiens), sequence (Q8NFQ8 whole entry, looked up): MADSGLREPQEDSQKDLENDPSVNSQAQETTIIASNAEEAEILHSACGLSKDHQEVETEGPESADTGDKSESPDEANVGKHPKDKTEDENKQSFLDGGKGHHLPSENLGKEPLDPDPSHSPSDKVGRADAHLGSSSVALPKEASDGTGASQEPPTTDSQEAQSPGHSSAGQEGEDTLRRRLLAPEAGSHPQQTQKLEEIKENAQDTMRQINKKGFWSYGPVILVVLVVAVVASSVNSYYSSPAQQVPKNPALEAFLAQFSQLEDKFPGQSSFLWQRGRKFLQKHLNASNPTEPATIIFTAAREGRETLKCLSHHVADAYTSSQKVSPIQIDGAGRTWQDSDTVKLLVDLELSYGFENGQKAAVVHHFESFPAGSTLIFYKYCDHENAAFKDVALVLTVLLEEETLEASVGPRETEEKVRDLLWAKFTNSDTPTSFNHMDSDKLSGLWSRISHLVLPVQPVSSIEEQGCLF

[6] = optical density change of DRC41 E. coli – strain DRC41, OD650, 24 h, E. coli filamentation project, primary screen (AID 1093);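 further: MC1000 strain lacking acrAB efflux and sulA so SOS filamentation is blocked; test concentration not given here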; details: E. coli DRC41 growth, higher = more signal, called active from +8 up or from −8 down
[7] = probe aLefty2 binding to arrayed compounds – biochemical, biotinylated probe, 635/667 nm fluorescence, primary screen (AID 1094); details: small-molecule microarray, higher = more signal;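 further: score merges spot fluorescence near 667 nm with spot signal-to-noise ratio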
[8] = test system: Noggin (protein binding on small-molecule microarray); assay: small molecules binding Noggin protein – biochemical, 635/667 nm fluorescence, primary screen (AID 1095); details: 635 nm fluorescence, higher = more signal;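 further: score merges 667 nm feature fluorescence with signal to noise over triplicate slides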
[9] = target: Neurogenic locus notch homolog protein 3 (Homo sapiens) (UniProt Q9UM47); assay: small molecules binding NOTCH3 protein – biochemical, 635/667 nm fluorescence, primary screen (AID 1096); details: small-molecule microarray, 635 nm fluorescence, higher = more signal
Neurogenic locus notch homolog protein 3 (Homo sapiens), sequence (Q9UM47 whole entry, looked up): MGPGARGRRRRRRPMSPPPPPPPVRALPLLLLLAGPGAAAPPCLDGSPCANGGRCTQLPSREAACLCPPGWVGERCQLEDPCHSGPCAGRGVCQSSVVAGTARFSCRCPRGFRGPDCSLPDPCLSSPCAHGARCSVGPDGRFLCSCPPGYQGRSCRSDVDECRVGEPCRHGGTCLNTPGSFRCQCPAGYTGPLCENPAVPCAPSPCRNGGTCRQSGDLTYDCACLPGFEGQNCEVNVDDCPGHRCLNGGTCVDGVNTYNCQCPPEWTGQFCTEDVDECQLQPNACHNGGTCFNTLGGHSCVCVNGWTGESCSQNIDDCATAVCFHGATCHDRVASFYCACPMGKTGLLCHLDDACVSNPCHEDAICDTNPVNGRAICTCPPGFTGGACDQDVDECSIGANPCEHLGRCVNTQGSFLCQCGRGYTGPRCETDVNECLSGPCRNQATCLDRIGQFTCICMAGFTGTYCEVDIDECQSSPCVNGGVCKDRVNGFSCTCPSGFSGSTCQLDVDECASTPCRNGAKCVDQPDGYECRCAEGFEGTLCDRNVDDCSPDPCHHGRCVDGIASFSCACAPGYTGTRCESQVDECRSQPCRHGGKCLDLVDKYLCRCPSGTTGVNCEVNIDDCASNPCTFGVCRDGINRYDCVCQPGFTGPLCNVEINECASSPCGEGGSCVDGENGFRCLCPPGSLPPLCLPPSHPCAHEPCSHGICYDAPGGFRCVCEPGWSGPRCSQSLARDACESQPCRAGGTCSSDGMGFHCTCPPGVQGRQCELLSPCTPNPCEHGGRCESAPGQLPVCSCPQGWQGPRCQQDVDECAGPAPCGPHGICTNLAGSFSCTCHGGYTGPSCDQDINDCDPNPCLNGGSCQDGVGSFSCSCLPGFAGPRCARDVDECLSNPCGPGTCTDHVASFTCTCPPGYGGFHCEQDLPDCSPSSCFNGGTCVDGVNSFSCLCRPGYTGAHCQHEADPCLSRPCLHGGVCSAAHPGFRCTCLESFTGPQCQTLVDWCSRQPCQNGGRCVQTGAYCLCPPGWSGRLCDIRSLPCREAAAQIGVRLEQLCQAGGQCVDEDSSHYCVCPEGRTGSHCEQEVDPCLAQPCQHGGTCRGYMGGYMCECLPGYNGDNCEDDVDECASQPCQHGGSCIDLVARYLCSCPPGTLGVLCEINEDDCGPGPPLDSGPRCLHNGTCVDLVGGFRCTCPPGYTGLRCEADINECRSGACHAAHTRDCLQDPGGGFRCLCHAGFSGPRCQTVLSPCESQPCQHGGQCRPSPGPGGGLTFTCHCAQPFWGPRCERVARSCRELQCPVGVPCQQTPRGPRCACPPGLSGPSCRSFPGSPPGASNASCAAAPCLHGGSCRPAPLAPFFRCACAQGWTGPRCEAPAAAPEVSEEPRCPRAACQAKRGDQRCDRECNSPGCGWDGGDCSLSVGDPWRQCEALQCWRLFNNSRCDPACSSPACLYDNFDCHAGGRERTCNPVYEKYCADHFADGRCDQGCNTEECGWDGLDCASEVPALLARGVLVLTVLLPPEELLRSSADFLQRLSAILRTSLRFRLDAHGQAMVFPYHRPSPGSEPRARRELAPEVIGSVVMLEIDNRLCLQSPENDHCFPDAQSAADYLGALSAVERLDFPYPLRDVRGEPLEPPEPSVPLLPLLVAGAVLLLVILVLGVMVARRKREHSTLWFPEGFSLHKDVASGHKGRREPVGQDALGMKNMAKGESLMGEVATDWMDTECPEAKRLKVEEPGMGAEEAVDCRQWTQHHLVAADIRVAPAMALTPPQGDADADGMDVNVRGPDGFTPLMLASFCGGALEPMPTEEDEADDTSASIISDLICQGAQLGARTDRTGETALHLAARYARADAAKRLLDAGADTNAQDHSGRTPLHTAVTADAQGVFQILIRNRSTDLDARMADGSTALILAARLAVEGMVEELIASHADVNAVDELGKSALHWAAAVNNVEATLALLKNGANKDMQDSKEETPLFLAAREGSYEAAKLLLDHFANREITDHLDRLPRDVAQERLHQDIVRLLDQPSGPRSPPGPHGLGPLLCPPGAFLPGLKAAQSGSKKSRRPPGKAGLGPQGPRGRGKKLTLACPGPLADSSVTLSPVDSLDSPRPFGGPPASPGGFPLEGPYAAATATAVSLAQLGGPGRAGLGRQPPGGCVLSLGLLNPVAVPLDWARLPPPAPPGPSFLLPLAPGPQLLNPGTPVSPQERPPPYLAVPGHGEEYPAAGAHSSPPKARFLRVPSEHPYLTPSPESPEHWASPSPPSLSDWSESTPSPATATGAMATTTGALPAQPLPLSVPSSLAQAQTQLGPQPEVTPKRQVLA

[10] = probe aEGFR binding to arrayed compounds – biochemical, biotinylated probe, 635/667 nm fluorescence, primary screen (AID 1097); details: small-molecule microarray, higher = more signal;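 further: probe is a biotinylated anti-EGFR antibody binding compounds printed on slides; score combines fluorescence near 667 nm and signal to noise of each spot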
[11] = test system: Plasmodium falciparum Sir2 (PF13_0152, Sir2A); assay: Plasmodium falciparum Sir2A binding compounds – biochemical, small-molecule microarray, 635 nm fluorescence, primary screen (AID 1098); details: fluorescence 635 nm, higher = more signal;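 further: score merges spot fluorescence intensity with its signal-to-noise ratio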
[12] = probe aDKK1 binding to arrayed compounds – biochemical, biotinylated probe, 635/667 nm fluorescence, primary screen (AID 1099); details: small-molecule microarray, higher = more signal;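 further: score merges 667nm spot fluorescence with signal to noise across triplicate slides; reference of the scale not given here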
[13] = probe aCHRDL2 binding to arrayed compounds – biochemical, biotinylated probe, 635/667 nm fluorescence, primary screen (AID 1100); details: small-molecule microarray, higher = more signal
[14] = change in splice reporter luminescence, either direction, cell-based, HEK293, spliceosome inhibition project, primary screen (AID 1101); details: HEK293 splicing luciferase reporter, 24 h, higher = more signal, called active from +8 up or from −8 down;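 further: HEK293 cells carrying a splicing-competent luciferase reporter gene; test concentration not given here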
[15] = target: Fibroblast growth factor 10 (Homo sapiens) (UniProt O15520); assay: compounds binding fibroblast growth factor 10 – biochemical, small-molecule microarray, 635 nm fluorescence, primary screen (AID 1102); details: FGF10 binding, fluorescence 635 nm, higher = more signal
Fibroblast growth factor 10 (Homo sapiens), sequence (O15520 whole entry, looked up): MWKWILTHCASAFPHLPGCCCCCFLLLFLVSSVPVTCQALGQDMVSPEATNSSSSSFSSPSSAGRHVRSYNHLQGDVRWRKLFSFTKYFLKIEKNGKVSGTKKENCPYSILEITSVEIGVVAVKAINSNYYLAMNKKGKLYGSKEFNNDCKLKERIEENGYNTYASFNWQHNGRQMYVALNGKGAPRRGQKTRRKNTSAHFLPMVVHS

[16] = test system: glycogen synthase kinase-3 (GSK3A per assay name; protocol says GSK3B); assay: compounds binding glycogen synthase kinase-3 – biochemical, small-molecule microarray, 635 nm fluorescence, GSK3A, primary screen (AID 1103); details: fluorescence 635 nm, higher = more signal; further: the record names both GSK3A and GSK3B
[17] = target: Epidermal growth factor receptor (Homo sapiens) (UniProt P00533); assay: compounds binding epidermal growth factor receptor – biochemical, small-molecule microarray, 635 nm fluorescence, primary screen (AID 1104); details: EGFR binding, higher = more signal;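 further: score merges 667 nm emission intensity with spot signal to noise over triplicate slides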
Epidermal growth factor receptor (Homo sapiens), sequence (P00533 whole entry, looked up): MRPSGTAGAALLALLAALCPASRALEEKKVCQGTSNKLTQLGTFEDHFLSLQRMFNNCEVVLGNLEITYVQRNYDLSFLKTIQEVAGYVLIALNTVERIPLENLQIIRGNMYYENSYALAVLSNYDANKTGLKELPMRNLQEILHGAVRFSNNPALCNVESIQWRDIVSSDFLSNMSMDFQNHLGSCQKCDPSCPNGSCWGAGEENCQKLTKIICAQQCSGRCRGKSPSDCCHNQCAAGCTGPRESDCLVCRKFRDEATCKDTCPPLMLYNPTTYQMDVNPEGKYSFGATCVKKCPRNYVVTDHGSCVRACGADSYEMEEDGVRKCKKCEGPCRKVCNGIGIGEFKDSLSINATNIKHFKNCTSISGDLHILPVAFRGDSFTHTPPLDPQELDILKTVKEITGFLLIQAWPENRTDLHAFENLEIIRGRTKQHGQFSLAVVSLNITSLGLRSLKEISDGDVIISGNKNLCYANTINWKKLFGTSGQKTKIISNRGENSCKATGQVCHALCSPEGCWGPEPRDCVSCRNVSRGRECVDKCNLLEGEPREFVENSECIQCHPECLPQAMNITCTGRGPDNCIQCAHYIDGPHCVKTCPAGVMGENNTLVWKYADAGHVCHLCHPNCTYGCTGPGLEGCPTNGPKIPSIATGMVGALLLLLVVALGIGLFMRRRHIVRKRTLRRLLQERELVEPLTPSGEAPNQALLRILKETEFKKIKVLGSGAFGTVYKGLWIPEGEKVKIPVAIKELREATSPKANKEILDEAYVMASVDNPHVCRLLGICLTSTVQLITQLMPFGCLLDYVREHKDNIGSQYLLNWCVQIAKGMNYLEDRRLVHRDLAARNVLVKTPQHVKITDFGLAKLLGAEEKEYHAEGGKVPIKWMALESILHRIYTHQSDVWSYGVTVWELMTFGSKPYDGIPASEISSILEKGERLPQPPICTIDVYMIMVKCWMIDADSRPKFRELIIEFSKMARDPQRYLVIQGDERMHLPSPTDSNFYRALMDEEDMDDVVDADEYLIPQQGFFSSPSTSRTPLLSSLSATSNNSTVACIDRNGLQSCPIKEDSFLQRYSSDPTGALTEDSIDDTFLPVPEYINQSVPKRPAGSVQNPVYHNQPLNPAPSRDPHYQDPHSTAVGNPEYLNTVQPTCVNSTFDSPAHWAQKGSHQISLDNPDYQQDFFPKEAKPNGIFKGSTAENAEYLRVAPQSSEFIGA

[18] = target: Follistatin-related protein 3 (Homo sapiens) (UniProt O95633); assay: compounds binding follistatin-related protein 3 – biochemical, small-molecule microarray, 635 nm fluorescence, primary screen (AID 1105); details: FSTL3 binding, higher = more signal;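 further: score merges emission near 667 nm and signal to noise per printed spot across three slides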
Follistatin-related protein 3 (Homo sapiens), sequence (O95633 whole entry, looked up): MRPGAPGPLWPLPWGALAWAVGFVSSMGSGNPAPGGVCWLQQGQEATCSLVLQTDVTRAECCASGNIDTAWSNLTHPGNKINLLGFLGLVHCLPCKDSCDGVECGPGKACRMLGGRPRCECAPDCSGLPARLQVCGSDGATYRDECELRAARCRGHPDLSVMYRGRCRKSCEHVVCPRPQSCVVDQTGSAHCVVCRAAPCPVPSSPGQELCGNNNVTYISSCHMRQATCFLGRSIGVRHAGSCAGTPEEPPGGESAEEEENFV

[19] = target: Dickkopf-related protein 1 (Homo sapiens) (UniProt O94907); assay: small molecules binding DKK1 protein – biochemical, small-molecule microarray, 635 nm fluorescence scan, primary screen (AID 1106); details: higher = more signal;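 further: score merges emission near 667 nm with signal to noise over three replicate slides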
Dickkopf-related protein 1 (Homo sapiens), sequence (O94907 whole entry, looked up): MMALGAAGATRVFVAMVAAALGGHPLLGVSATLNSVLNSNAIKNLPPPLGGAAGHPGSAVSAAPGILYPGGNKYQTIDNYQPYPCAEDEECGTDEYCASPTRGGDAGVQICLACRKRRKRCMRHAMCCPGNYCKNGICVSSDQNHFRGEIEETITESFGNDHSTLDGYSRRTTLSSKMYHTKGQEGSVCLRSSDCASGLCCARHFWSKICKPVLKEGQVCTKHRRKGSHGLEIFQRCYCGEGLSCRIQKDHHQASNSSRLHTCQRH

[20] = test system: Inhibin beta A chain (activin A); assay: small molecules binding activin A – biochemical, small-molecule microarray, 635 nm fluorescence scan, primary screen (AID 1107); details: INHBA, higher = more signal;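 further: mouse activin A protein probed at 4.33 µg/mL on printed slides; score merges bound-protein fluorescence near 667 nm with spot signal-to-noise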

| SMILES | composite z-score [1] | z-score [2] | z-score [3] | z-score [4] | composite z-score [5] | z-score [6] | composite z-score [7] | composite z-score [8] | composite z-score [9] | composite z-score [10] | composite z-score [11] | composite z-score [12] | composite z-score [13] | z-score [14] | composite z-score [15] | composite z-score [16] | composite z-score [17] | composite z-score [18] | composite z-score [19] | composite z-score [20] |
| --- | --- | --- | --- | --- | --- | --- | --- | --- | --- | --- | --- | --- | --- | --- | --- | --- | --- | --- | --- | --- |
| C=CCC(OC(C)=O)[C@@H]1[C@@H](N(Cc2ccc(-c3ccccc3)cc2)C(=O)c2ccc(C)cc2)c2cc(OCCCO)ccc2N1C(=O)c1ccc2ccccc2c1 (stereo not given in full) | 0.0718 | -2.33 (inactive) | -0.326 (inactive) | -0.693 (inactive) | 0.327 | 1.34 (inactive) | -0.173 | 0.166 | 0.305 | -0.139 | -0.376 | -0.165 | -0.093 | -1.36 (inactive) | 0.265 | -0.549 | -0.0575 | 0.168 | -0.134 | 0.944 |
| O=c1cccc(-c2ccccc2C(F)(F)F)o1 | -0.205 | -0.35 (inactive) | -0.392 (inactive) | 0.591 (inactive) | 1.08 | -0.582 (inactive) | 0.659 | -0.798 | -0.85 | 0.323 | -0.722 | 1.15 | 0.567 | 0.756 (inactive) | -0.382 | -0.363 | -0.955 | -0.722 | -0.469 | 1.11 |
| COc1ccc(CCNC(=O)[C@@]2(C)c3ccccc3C(=O)N(Cc3cc(C(F)(F)F)cc(C(F)(F)F)c3)[C@H]2c2ccc(CO)cc2)cc1 | 1.53 | 0.182 (inactive) | -0.836 (inactive) | 1.09 (inactive) | 1.7 | 1.02 (inactive) | 0.795 | 0.179 | 0.0336 | 0.577 | 0.569 | 1.64 | 1.02 | -0.926 (inactive) | 0.329 | 0.651 | 0.875 | 0.371 | 0.338 | -0.307 |
| CC(C)CNC(=O)[C@@]1(C)c2ccccc2C(=O)N(Cc2cc(F)cc(C(F)(F)F)c2)[C@H]1c1ccc(CO)cc1 | 1.56 | -1.08 (inactive) | -0.428 (inactive) | -0.629 (inactive) | 2.6 | 0.149 (inactive) | -0.0172 | 0.602 | 0.616 | -0.165 | 0.972 | -0.162 | 0.35 | 0.451 (inactive) | 0.398 | 0.729 | 0.181 | 0.379 | 0.343 | 0.938 |
| COC(=O)C1(CC(C)C)C=C2C(=C(C(C)C)C(=O)C2C)CN1 (stereo not given) | -0.866 | -0.166 (inactive) | -0.0608 (inactive) | 1.08 (inactive) | 0.412 | -0.844 (inactive) | -0.0289 | -1.29 | -0.877 | -0.103 | -0.573 | 0.834 | 0.937 | 1.97 (inactive) | -0.296 | -2 | -0.961 | -0.771 | -0.871 | 1.34 |
| CCCC=C(CCC)[C@@H](NC(=O)c1ccccc1)c1ccc(C(=O)OC)cc1 | 0.661 | -0.532 (inactive) | -1.5 (inactive) | -0.938 (inactive) | 2.56 | 0.689 (inactive) | 0.688 | 0.748 | 0.997 | 0.23 | 0.578 | 0.374 | -0.0902 | -1.98 (inactive) | 1 | 0.294 | 0.891 | 0.806 | 0.162 | 0.613 |
| COC(=O)C(CC#Cc1ccc2c(c1)[C@]1(C(=O)N2)[C@H](c2ccc(O)cc2)N2[C@H](c3ccccc3)[C@H](c3ccccc3)OC(=O)[C@H]2[C@@H]1C(=O)N1CCc2cc(OC)c(OC)cc2C1)C(=O)OC | 1.54 | 1.39 (inactive) | 1.12 (inactive) | 0.735 (inactive) | 1.59 | -0.829 (inactive) | -0.109 | 0.958 | 1.05 | 0.232 | 1.38 | 0.505 | 0.724 | -0.541 (inactive) | 0.817 | 1.32 | 0.708 | 1.29 | 1.06 | -0.0531 |
| CN(C)CCCNC(=O)[C@@H]1c2ccccc2C(=O)N(C2Cc3ccccc3C2)[C@H]1c1ccc(CO)cc1 | 1.56 | -0.463 (inactive) | -0.271 (inactive) | -0.915 (inactive) | 2.03 | 0.688 (inactive) | -0.127 | 0.0726 | 0.241 | 0.111 | 1.78 | 0.227 | 0.559 | -0.196 (inactive) | -0.514 | 1.27 | -0.741 | -0.12 | -0.273 | 0.923 |
| C=CCC(OC(C)=O)[C@@H]1[C@@H](N(Cc2ccc(-c3ccccc3)cc2)C(=O)c2cccc3ccccc23)c2cc(OCCCO)ccc2N1C(=O)c1ccc2ccccc2c1 (stereo not given in full) | 0.189 | -0.521 (inactive) | -0.328 (inactive) | -0.569 (inactive) | 0.813 | -0.584 (inactive) | 0.0802 | -0.106 | -0.0403 | -0.136 | -0.859 | 1.11 | -0.0972 | -0.686 (inactive) | 0.256 | 0.201 | -0.0576 | 0.5 | -0.19 | 1.08 |
| CC(C)(C)OC(=O)CC[C@]1(C(=O)N2CCOCC2)N=C(c2ccc(OCCCO)cc2)O[C@H]1c1ccccc1CN=[N+]=[N-] | 1.55 | -0.673 (inactive) | 0.306 (inactive) | -0.611 (inactive) | 3.32 | -0.798 (inactive) | -0.127 | 1.79 | 0.725 | -0.044 | 1.61 | 0.528 | 0.885 | -0.371 (inactive) | 1.4 | 1.32 | -0.0261 | 1.08 | -0.0465 | 0.543 |
